This is an account of results in PubChem BioAssay (NCI).

Molecules are shown by their SMILES. About 79,000 compounds went through this panel and 15% of them were active in at least one assay; those are over-represented in the sample as a whole. A number with no mark means an inactive call. The source made the active and inactive calls. No stated cut-off is given here; in the data, active means growth inhibition above about 70%; inactive means the rest.

Assay [1] is described as follows: NCI Yeast Anticancer Drug Screen. Data for the rad50 strain (AID 155).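 Further: 0% = growth of vehicle-only cultures of the same strain.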 Conditions: S. cerevisiae rad50 strain growth inhibition, hits give high values. The method in brief: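 Vehicle-treated cultures provide the reference for the growth inhibition reported for compound-exposed, repair-deficient yeast.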
Assay [2] can be described thus: NCI Yeast Anticancer Drug Screen. Data for the mec2-1 strain (AID 157). Conditions: S. cerevisiae mec2-1 strain, hits give high values. The method in brief:
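Vehicle-treated cultures served as reference for growth inhibition of compound-exposed mec2-1 yeast.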

Assay [3] is described as follows: NCI Yeast Anticancer Drug Screen. Data for the sgs1 mgt1 strain (AID 161).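 Further: 0% = growth of cultures given vehicle only.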 Conditions: S. cerevisiae sgs1 mgt1 strain, hits give high values. The method, boiled down:
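Genetically altered yeast, compound exposure, growth inhibition relative to vehicle.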

A short description of assay [4]: NCI Yeast Anticancer Drug Screen. Data for the cln2 rad14 strain (AID 165).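 Further: 0% = growth equal to vehicle treated cultures.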 As to conditions: S. cerevisiae cln2 rad14 strain, hits give high values. The method in brief: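 Each compound was tested on cln2 rad14 yeast. Inhibition of growth was calculated against vehicle-exposed controls.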
The nature of assay [5]: NCI Yeast Anticancer Drug Screen. Data for the bub3 strain (AID 167). Conditions: S. cerevisiae bub3 mutant strain, hits give high values. The method in brief:
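Mutant yeast screening strain plus compound; vehicle-treated cultures serve as the 0% inhibition reference.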

Assay [6] can be described thus: NCI Yeast Anticancer Drug Screen. Data for the mlh1 rad18 strain (AID 175). As to conditions: S. cerevisiae mlh1 rad18 strain growth inhibition, hits give high values. The method, boiled down: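 Vehicle-treated cultures served as the reference for growth inhibition in a yeast strain carrying DNA damage repair alterations exposed to each compound.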
Where [7] appears, read: at 5.0 µM (retest, dose inferred, filed as 0.5).
The mark [8] stands for this setting: at 50.0 µM (retest, dose inferred, filed as 5.0).

Turning to `CCCCCCCCCCCCCC(=O)OCCCC1CCCO1` (configuration not stated), the growth inhibition is -2% in assay [1] (setting [7]); -2% in assay [1] (setting [8]); 8.55% in assay [1] (at 50.0 µM); -2% in assay [2] (setting [7]); 2% in assay [2] (setting [8]); -13.8% in assay [2] (at 50.0 µM). Besides, the growth inhibition in assay [3] (setting [7]) is -1%; in assay [3] (setting [8]), 4%; in assay [3] (at 50.0 µM), 13.2%; in assay [4] (setting [7]), 7%; in assay [4] (setting [8]), 7%; in assay [4] (at 50.0 µM), 53.6%. Besides, the growth inhibition in assay [5] (setting [7]) was -2%; in assay [5] (setting [8]), -3%; in assay [5] (at 50.0 µM) it was 11.3%; in assay [6] (setting [7]), 11%; in assay [6] (setting [8]), 0%; in assay [6] (at 50.0 µM), -38.2%.
For the compound `Clc1cccc2c(-c3ccccc3)c3cccc(Cl)c3cc12`, the growth inhibition in assay [1] (setting [7]) was 4%; in assay [1] (setting [8]) it was 45%; in assay [1] (at 50.0 µM), 58.8%; in assay [2] (setting [7]) it was 3%; in assay [2] (setting [8]), 50%; in assay [2] (at 50.0 µM), 39.6%. Also, the growth inhibition in assay [3] (setting [7]) was 8%; in assay [3] (setting [8]), 35%; in assay [3] (at 50.0 µM), 42.2%; in assay [4] (setting [7]), 6%; in assay [4] (setting [8]), 54%; in assay [4] (at 50.0 µM) it was 50.9%. The growth inhibition in assay [5] (setting [7]) was -2%; in assay [5] (setting [8]), 51%; in assay [5] (at 50.0 µM), 36.2%; in assay [6] (setting [7]), 1%; in assay [6] (setting [8]), 68%; in assay [6] (at 50.0 µM), 91.4% (active).
On to `CCC[CH2][Sn]([CH2]CCC)([O]C(=O)C(OC)c1ccccc1)[O]C(=O)C(OC)c1ccccc1` (configuration not stated), for which the growth inhibition in assay [1] (setting [7]) was 44%; in assay [1] (setting [8]), 97% (active); in assay [1] (at 50.0 µM), 89% (active); in assay [2] (setting [7]), 40%; in assay [2] (setting [8]) it was 96% (active); in assay [2] (at 50.0 µM), 88.3% (active). In addition, the growth inhibition was 44% in assay [3] (setting [7]); 96% (active) in assay [3] (setting [8]); 84% (active) in assay [3] (at 50.0 µM); 36% in assay [4] (setting [7]); 96% (active) in assay [4] (setting [8]); 88.8% (active) in assay [4] (at 50.0 µM). Besides, the growth inhibition is 77% (active) in assay [5] (setting [7]); 98% (active) in assay [5] (setting [8]); 92% (active) in assay [5] (at 50.0 µM); 57% in assay [6] (setting [7]); 98% (active) in assay [6] (setting [8]); 88.3% (active) in assay [6] (at 50.0 µM).
On to `COC(=O)c1cc(=O)n(-c2ccccc2C(F)(F)F)c(SC)n1`, for which the growth inhibition in assay [1] (setting [7]) is 24%; in assay [1] (setting [8]) it was 91% (active); in assay [1] (at 50.0 µM), 99.2% (active); in assay [2] (setting [7]), 14%; in assay [2] (setting [8]), 92% (active); in assay [2] (at 50.0 µM), 99.5% (active). Moreover, the growth inhibition in assay [3] (setting [7]) is 43%; in assay [3] (setting [8]), 94% (active); in assay [3] (at 50.0 µM) it was 99.5% (active); in assay [4] (setting [7]), 14%; in assay [4] (setting [8]) it was 87% (active); in assay [4] (at 50.0 µM) it was 96.8% (active). Besides, the growth inhibition is 7% in assay [5] (setting [7]); 89% (active) in assay [5] (setting [8]); 99.5% (active) in assay [5] (at 50.0 µM); 39% in assay [6] (setting [7]); 95% (active) in assay [6] (setting [8]); 99.5% (active) in assay [6] (at 50.0 µM).
Turning to `O=C(NNc1ccccc1)c1ccccc1Cl`, the growth inhibition in assay [1] (setting [7]) is -3%; in assay [1] (setting [8]), 93% (active); in assay [1] (at 50.0 µM), 97.5% (active); in assay [2] (setting [7]), 9%; in assay [2] (setting [8]) it was 89% (active); in assay [2] (at 50.0 µM), 92% (active). Besides, the growth inhibition in assay [3] (setting [7]) is 15%; in assay [3] (setting [8]) it was 91% (active); in assay [3] (at 50.0 µM), 96% (active); in assay [4] (setting [7]), -9%; in assay [4] (setting [8]), 89% (active); in assay [4] (at 50.0 µM) it was 93% (active). For the same compound, the growth inhibition in assay [5] (setting [7]) is -14%; in assay [5] (setting [8]) it was 95% (active); in assay [5] (at 50.0 µM), 95.7% (active); in assay [6] (setting [7]), 13%; in assay [6] (setting [8]), 97% (active); in assay [6] (at 50.0 µM), 95.6% (active).
With `C=CC1(c2ccc(OC)cc2)OCCCO1`, the growth inhibition in assay [1] (setting [7]) was -11%; in assay [1] (setting [8]), 99% (active); in assay [1] (at 50.0 µM) it was 89.7% (active); in assay [2] (setting [7]), -13%; in assay [2] (setting [8]) it was 99% (active); in assay [2] (at 50.0 µM) it was 92.4% (active). Further, the growth inhibition was -16% in assay [3] (setting [7]); 99% (active) in assay [3] (setting [8]); 87.5% (active) in assay [3] (at 50.0 µM); 27% in assay [4] (setting [7]); 99% (active) in assay [4] (setting [8]); 88.7% (active) in assay [4] (at 50.0 µM). In addition, the growth inhibition was -27% in assay [5] (setting [7]); 100% (active) in assay [5] (setting [8]); 90.8% (active) in assay [5] (at 50.0 µM); -16% in assay [6] (setting [7]); 97% (active) in assay [6] (setting [8]); 89% (active) in assay [6] (at 50.0 µM).
Take `CC(=O)/C(=C\c1c(Cl)cccc1Cl)C(=O)CCN(C)C`: the growth inhibition in assay [1] (setting [7]) is 18%; in assay [1] (setting [8]), 99% (active); in assay [1] (at 50.0 µM) it was 75.8% (active); in assay [2] (setting [7]) it was 17%; in assay [2] (setting [8]), 99% (active); in assay [2] (at 50.0 µM) it was 70.5% (active). Moreover, the growth inhibition in assay [3] (setting [7]) is 8%; in assay [3] (setting [8]), 99% (active); in assay [3] (at 50.0 µM), 81.6% (active); in assay [4] (setting [7]) it was 25%; in assay [4] (setting [8]), 99% (active); in assay [4] (at 50.0 µM), 41.2%. In addition, the growth inhibition in assay [5] (setting [7]) was 27%; in assay [5] (setting [8]), 99% (active); in assay [5] (at 50.0 µM) it was 65.8%; in assay [6] (setting [7]) it was 16%; in assay [6] (setting [8]), 99% (active); in assay [6] (at 50.0 µM), 67.9%.
On to `C/C(=N\O)c1ccc2cc(Br)c3ccccc3c2c1`, for which the growth inhibition in assay [1] (setting [7]) was 12%; in assay [1] (setting [8]), 98% (active); in assay [1] (at 50.0 µM), 96.2% (active); in assay [2] (setting [7]) it was 1%; in assay [2] (setting [8]), 98% (active); in assay [2] (at 50.0 µM), 97.4% (active). The growth inhibition in assay [3] (setting [7]) was -1%; in assay [3] (setting [8]), 98% (active); in assay [3] (at 50.0 µM) it was 98% (active); in assay [4] (setting [7]) it was -20%; in assay [4] (setting [8]), 96% (active); in assay [4] (at 50.0 µM) it was 96% (active). Also, the growth inhibition in assay [5] (setting [7]) was 8%; in assay [5] (setting [8]), 98% (active); in assay [5] (at 50.0 µM) it was 95.5% (active); in assay [6] (setting [7]), 3%; in assay [6] (setting [8]), 98% (active); in assay [6] (at 50.0 µM), 96.7% (active).
Regarding `CCOC(=O)C(Br)C(Br)c1cccc(Cl)c1` (configuration not stated), the growth inhibition is 53% in assay [1] (setting [7]); 99% (active) in assay [1] (setting [8]); 99.5% (active) in assay [1] (at 50.0 µM); 64% in assay [2] (setting [7]); 99% (active) in assay [2] (setting [8]); 99.7% (active) in assay [2] (at 50.0 µM). Also, the growth inhibition in assay [3] (setting [7]) was 84% (active); in assay [3] (setting [8]), 99% (active); in assay [3] (at 50.0 µM), 99.8% (active); in assay [4] (setting [7]), 31%; in assay [4] (setting [8]), 99% (active); in assay [4] (at 50.0 µM) it was 99.4% (active). Moreover, the growth inhibition was 57% in assay [5] (setting [7]); 99% (active) in assay [5] (setting [8]); 99.8% (active) in assay [5] (at 50.0 µM); 84% (active) in assay [6] (setting [7]); 99% (active) in assay [6] (setting [8]); 99.5% (active) in assay [6] (at 50.0 µM).
